Source: PubChem BioAssay (several laboratories)
Sampled rows, rich in hits. Any-hit rate of the full collection: about 13%.
WT yeast gro inh: growth inhibition of WT yeast, mitochondrial fusion screen. mitochondrial fusion phenotypic screen, WT strain. inhibition, % at 10 µM. 2.1% of 190,000 active. AID 1362; in the data active = inhibition above about 58%; tested in S. cerevisiae
CHOP inhibitor: CHOP inhibition in unfolded protein response; 3.8% of 220,000 active; AID 2732; CHO-K1 CHOP-promoter luciferase, tunicamycin-induced, 15-18 h; inhibition, % at 10 µM;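 active = compounds that reduced the stress-induced luciferase reporter signal by more than about 70% of percent inhibition, limit read from the data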;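 also: 0% = tunicamycin plus vehicle and 100% = wells without tunicamycin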
L major viab: inhibitors of Leishmania major promastigote growth | Leishmania major promastigotes, resazurin fluorescence viability | 9% of 200,000 active | inhibition, % at 10 µM; in the data active = inhibition above about 50%;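 also: promastigotes grown with compound for 44 hours at 28 °C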
RAM network inh: blocks the yeast RAM network. S. cerevisiae dse1pr::URA3 reporter, 5-FOA growth OD615, 2 d; analog-sensitive cbk1-as2 kinase mutant strain. inhibition, % at 50 µM. 1.8% of 190,000 active. AID 868;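 active = inhibition above a set limit, 3 SD over mean compound inhibition, cut at about 8.4% in these data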;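 also: 0% = DMSO-only wells with no growth and 100% = 10 µM 1-NA-PP1 full growth; inhibition rescues growth on 5-FOA so higher OD means more RAM inhibition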
An asterisk follows results filed as active; . = no result given.

SMILES	WT yeast gro inh	CHOP inhibitor	L major viab	RAM network inh
Cc1[nH]c2ccc(F)cc2c1CCN(Cc1ccco1)C(=S)NC(C)(C)C	67*	81*	36	4
COc1ccccc1C(=O)N/N=C/c1cnc2ccccc2n1	-6	-17	-2	1
CCc1ccc(OCC(=O)N/N=C\c2ccco2)c([N+](=O)[O-])c1	6	19	-6	2
O=C(Nc1nc2c(s1)CN(Cc1ccccc1)CC2)c1cccc(S(=O)(=O)N2CCc3ccccc32)c1	-23	26	62*	1
CCCCN(CC)C(=S)Nc1ccc2nc(N3CCN(C)CC3)cc(C)c2c1	8	-12	53*	2
COc1ccccc1NS(=O)(=O)c1cccc(NC(=O)Nc2ccc(Cl)cc2)c1	9	9	97*	4
COc1ccc(CNS(=O)(=O)c2ccc(F)c(C(=O)Nc3ccc(OC)cc3)c2)cc1	10	42	-2	5
CCNS(=O)(=O)c1ccc(Br)c(OC)c1	-2	2	0	1
O=C(Nc1cccc(-c2nc3ccccc3o2)c1)c1ccc(N2C(=O)C3C4C=CC(C4)C3C2=O)cc1 (stereo not given)	5	71*	-5	1
CC(/C=N/NC(=O)c1cc(-c2cccnc2)nc2c1c(C)nn2-c1ccccc1)=C\c1ccccc1	7	31	57*	7
COc1ccc(-c2cc(C(=O)N/N=C/c3ccc4c(c3)OCO4)c3ccccc3n2)c(OC)c1	9	19	77*	1
CC(=O)Nc1sc(C)c(C)c1C(=O)OC1CCOC1=O (stereo not given)	6	-7	-3	1
COc1cc([N+](=O)[O-])ccc1N1C(=O)C2C3C=CC(C4CC34)C2C1=O (stereo not given)	6	4	4	4
COc1ccccc1-c1cc(C(=O)N/N=C/c2cccs2)c2ccccc2n1	24	44	51*	0
CCCCn1c2nc3ccccc3nc2c2c(=O)n(C(C)CC)cnc21 (stereo not given)	1	50	6	4
CC(/C=C1\SC(=S)N(NC(=O)c2cccc(O)c2)C1=O)=C\c1ccccc1	86*	2	-1	8
Cc1oc(/C=N/NS(=O)(=O)c2ccccc2)cc1Br	9	11	63*	-1
CCc1ccccc1NC(=S)N(CCCN1CCOCC1)Cc1ccccn1	12	7	-2	1
COc1ccc(/C=C/c2nc(N)nc(-c3ccccc3O)n2)cc1OC	28	79*	93*	5
CN1CCN(c2nc(-c3cc4ccccc4o3)cs2)CC1	35	12	69*	0
CN(C(=O)COC(=O)c1ccc[nH]c1=O)C1CCCCC1	11	-8	-6	3
COc1ccc(C2NC(C(=O)O)Cc3c2[nH]c2ccccc32)cc1OC (stereo not given)	-9	3	-5	0
O=C(Nc1nnc(SCc2ccc(F)cc2)s1)C1CC(=O)N(Cc2ccccc2)C1 (stereo not given)	-17	28	54*	1
COC(=O)c1ccc2c(c1)N(Cc1ccccc1F)C(=O)c1ccccc1S2=O (stereo not given)	19	26	100*	0
Cc1cccc(N2CCN(C(=O)c3cc4n(n3)C(C(F)(F)F)CC(c3ccco3)N4)CC2)c1C (stereo not given)	61*	4	67*	5
SMILES	WT yeast gro inh	CHOP inhibitor	L major viab	RAM network inh
O=C(CSc1ccc(-c2ccc(Cl)cc2)nn1)Nc1ccc2c(c1)OCCO2	-15	-7	-2	4
CCSc1nnc(NC(=O)CSc2ncccn2)s1	-5	-11	1	1
CCC(C)[C@@H](N)C(=O)N/N=C/c1ccc2ncccc2c1 (stereo not given in full)	-6	-4	23	1
Cc1ccc(CN2CCC(c3nc4ccc(Cl)cc4[nH]3)CC2)cc1	1	46	92*	1
O=[N+]([O-])c1ccccc1N/N=C/c1cccc(O)c1O	.	71*	.	.
Cc1cc(=O)oc(C)c1C(=O)NC1CCCCCCC1	2	8	4	1
Cc1cc(Cl)ccc1OCC(=O)Nc1nc(-c2cccnc2)cs1	.	-15	.	.
CC(NC(=O)COc1ccc(N(C)S(=O)(=O)c2ccccc2)cc1)c1ccccc1 (stereo not given)	-9	5	22	6
CCn1c(C)nc2cc(C(=O)OC(C(F)(F)C(F)F)C(F)(F)C(F)F)ccc21	81	74*	100*	1
O=S(=O)(NCC(c1ccco1)N1CCN(c2ccccc2)CC1)c1ccc(F)cc1 (stereo not given)	-11	50	6	0
O=C(CSc1nnc2n1CCCN2C(=S)Nc1ccc(Cl)cc1)c1ccccc1	65*	-11	2	3
CCOC(=O)C1CCN(c2ncnc3c2[nH]c2cccc(OC)c23)CC1	17	5	73*	0
COc1cccc(C2c3c(-c4ccccc4O)n[nH]c3C(=O)N2Cc2ccco2)c1 (stereo not given)	.	13	.	.
O=C(Nc1nnc(-c2ccco2)o1)C1CC1	7	-1	-6	3
Cc1ccc(NC(=O)c2ccccc2NS(=O)(=O)c2ccc(F)cc2)cc1S(=O)(=O)N1CCCCC1	4	68	6	8.9*
Cc1ccc(NCCC(=O)c2cccs2)cc1Cl	1	80*	1	1
CCOC(=O)C1=C(c2ccccc2)Nc2ncnn2C1c1ccc(O)cc1 (stereo not given)	.	1	.	.
CCOCCCNC(=S)N1CCC(C(=O)c2ccc3c(c2)OCCO3)CC1	4	-1	17	2
COc1ccc(NCC(=O)Nc2ccccc2C#N)cc1Cl	-1	4	87*	-1
O=C(COC(=O)c1ccccc1)NCc1ccco1	-13	6	-8	1
C/C=C/Cn1c(SC)nc2c1c(=O)[nH]c(=O)n2C	-9	9	-8	1
NC(N)=N/N=C/c1cccc([N+](=O)[O-])c1O	-1	-7	-4	-1
CCCC1Cc2c(sc3nc(SC)nc(N)c23)CO1 (stereo not given)	-17	74*	5	4
COc1ccc(N(C(=O)c2ccco2)S(=O)(=O)c2cc(Cl)c(Cl)cc2Cl)cc1	59*	10	6	2
FC(F)(F)c1nc(-c2cccs2)ncc1-c1nnnn1-c1ccc(Cl)cc1	77*	67	2	2
COC(=O)c1ccccc1N/C=C/C(=O)c1ccc(Br)cc1	36	21	73*	3
COc1cc(SC#N)ccc1N=Cc1c(C)[nH]n(-c2ccc(C)cc2C)c1=O	24	67	56*	1
CCOC(=O)c1c(C)n(-c2ccc(C)cc2)c2ccc(OCC(O)CNCCCO)cc12 (stereo not given)	33	-7	80*	2
COc1cc2c(c(OC)c1OC)CCc1cnoc1-2	.	22	.	.
Cn1c(N)c(C(=O)CSc2nc3ccccc3[nH]2)c(=O)n(C)c1=O	.	-2	.	.
